Growth data for 14 compounds are collected here from PubChem BioAssay (NCI).

Molecules are shown by their SMILES. Compounds without any hit were thinned out: in the full panel of roughly 83,000, 20% have a hit.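 Plates (96-well) were seeded with cells, treated with compound at one concentration, and incubated for 48 hours before percent growth was determined.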 Values without a mark were called inactive. Active and inactive are the calls of the source. Rule for the calls: active = growth percent below 10; inactive = the rest.

Some test systems named below: RPMI-8226 leukemia; OVCAR-8 ovarian; OVCAR-5 ovarian; OVCAR-4 ovarian; SK-OV-3 ovarian; IGROV1 ovarian; OVCAR-3 ovarian; HS 578T breast; NCI/ADR-RES ovarian; T-47D breast.
Assay in all cases: NCI-60 one-dose screen, 48 h (100 = growth as untreated, 0 = no growth, -100 = all killed)
Holding throughout (details): 10 µM unless noted

With `COc1ccc(CCN2C(=O)/C(=C/c3ccc(C4Oc5ccccc5C5CC(c6cccc(OC)c6)=NN54)cc3)SC2=S)cc1` (stereo not given), the growth with RPMI-8226 leukemia was 103%; in the test with OVCAR-8 ovarian, 102%; in the test on OVCAR-5 ovarian, 99.9%; in the test with OVCAR-4 ovarian, 98.9%; in the test with SK-OV-3 ovarian it was 97.7%; with IGROV1 ovarian it was 104%. The growth in the test on OVCAR-3 ovarian is 102%; in the test with HS 578T breast, 101%; in the test with NCI/ADR-RES ovarian, 104%; in the test on T-47D breast, 100%.

Regarding `CCC1=C[C@@H]2CN(C1)Cc1c([nH]c3ccccc13)[C@@](C(=O)OC)(c1cc3c(cc1OC)N(C)[C@H]1[C@@](O)(C(=O)OC)[C@H](OC(C)=O)[C@]4(CC)[C@@H]5C[C@@H]5CN5CC[C@]31[C@@H]54)C2`, the growth with RPMI-8226 leukemia is -20.3% (active); in the test on OVCAR-8 ovarian, 14.5%; in the test with OVCAR-5 ovarian it was 44.6%; in the test on OVCAR-4 ovarian, 14.6%; with SK-OV-3 ovarian it was -24% (active); in the test on IGROV1 ovarian, 1.74% (active). The growth in the test with OVCAR-3 ovarian was -25.8% (active); with HS 578T breast, -5.73% (active); in the test with NCI/ADR-RES ovarian it was 1.35% (active); with T-47D breast it was 72%.

With `Nc1ccc(-n2c(=O)oc3ccc(Cl)cc3c2=O)c(Cl)c1`, the growth is -27.3% (active) with RPMI-8226 leukemia; -1.7% (active) in the test with OVCAR-8 ovarian; 25.6% in the test with OVCAR-5 ovarian; 18.2% in the test on OVCAR-4 ovarian; 5.68% (active) in the test with SK-OV-3 ovarian; 11.7% in the test with IGROV1 ovarian. Moreover, the growth in the test with OVCAR-3 ovarian was 5.11% (active); in the test with HS 578T breast, -4.07% (active); in the test on NCI/ADR-RES ovarian, -1.91% (active); in the test with T-47D breast, -8.23% (active).

Take `COc1cc(C2C(C#N)=C(N)OC3=C2C(=O)c2ccccc2C3=O)cc(OC)c1OC` (stereo not given): the growth in the test with RPMI-8226 leukemia is 18.5%; in the test on OVCAR-8 ovarian, 17.4%; in the test with OVCAR-5 ovarian it was 44%; in the test on OVCAR-4 ovarian, 74.1%; in the test with SK-OV-3 ovarian it was 29.9%; with IGROV1 ovarian it was 47.7%. Besides, the growth is 3.34% (active) with OVCAR-3 ovarian, 8.28% (active) in the test on HS 578T breast, 70.5% with NCI/ADR-RES ovarian and 67.3% in the test on T-47D breast.

In the case of `COc1c(B(O)O)cccc1-c1nc2ccc3n[nH]c(F)c3c2c2c1CCCC2`, the growth is 42.3% in the test on RPMI-8226 leukemia; 72% in the test on OVCAR-8 ovarian; 105% with OVCAR-5 ovarian; 96% in the test on OVCAR-4 ovarian; 79% in the test on SK-OV-3 ovarian; 80% in the test with IGROV1 ovarian. The growth in the test on OVCAR-3 ovarian was 91%; with HS 578T breast it was 43.9%; with NCI/ADR-RES ovarian, 79.6%; in the test on T-47D breast, 106%.

Take `CCN(CCO)CCNc1ccc(C)c2sc3cc(Cl)ccc3c(=O)c12`: the growth is 28.2% in the test with RPMI-8226 leukemia; 38.6% with OVCAR-8 ovarian; 64.4% in the test on OVCAR-5 ovarian; 70.8% in the test on OVCAR-4 ovarian; 62.2% in the test with SK-OV-3 ovarian; 56.6% in the test on IGROV1 ovarian. In addition, the growth with OVCAR-3 ovarian is 39.3%; in the test on HS 578T breast it was 41.9%; with NCI/ADR-RES ovarian, 45.4%; in the test on T-47D breast, 53.9%.

As to `O=C(CN1C(=O)/C(=C\c2ccc(Cl)cc2)SC1=S)Nc1ncc(Cc2ccc(Cl)cc2)s1`, the growth with RPMI-8226 leukemia is 102%; with OVCAR-8 ovarian, 101%; in the test with OVCAR-5 ovarian, 104%; in the test on OVCAR-4 ovarian, 105%; with SK-OV-3 ovarian, 104%; with IGROV1 ovarian, 103%. Besides, the growth in the test with OVCAR-3 ovarian is 108%; in the test on HS 578T breast, 98.9%; in the test with NCI/ADR-RES ovarian it was 104%; with T-47D breast, 105%.

As for `CCOC(=O)c1cnc2ccc(Cl)cc2c1NCCCN(C)C`, the growth was -3.54% (active) with RPMI-8226 leukemia; -3.54% (active) in the test with OVCAR-8 ovarian; 53.8% in the test on OVCAR-5 ovarian; -12.1% (active) in the test on OVCAR-4 ovarian; 14.5% in the test with SK-OV-3 ovarian; -16.2% (active) with IGROV1 ovarian. Moreover, the growth is 18.8% in the test on OVCAR-3 ovarian, 33% in the test on HS 578T breast, 7.93% (active) with NCI/ADR-RES ovarian and 14.6% in the test with T-47D breast.

`CC(C)(C)c1ccc(C2CC(=O)C3=C(C2)Nc2ccccc2N(C(=O)c2ccccc2Cl)C3c2ccc(F)cc2)cc1` (stereo not given): the growth is 14.1% with RPMI-8226 leukemia; -12% (active) in the test on OVCAR-8 ovarian; 38.9% in the test with OVCAR-5 ovarian; -68.3% (active) in the test on OVCAR-4 ovarian; 62.5% in the test with SK-OV-3 ovarian; -26.7% (active) in the test on IGROV1 ovarian. For the same compound, the growth was -28.5% (active) in the test on OVCAR-3 ovarian, 81.5% in the test on HS 578T breast, 24.3% with NCI/ADR-RES ovarian and 9.46% (active) in the test with T-47D breast.

With `O=NN(Cc1cccnc1)C(=O)NC1CCCCC1`, the growth with RPMI-8226 leukemia was 95.3%; with OVCAR-8 ovarian, 104%; in the test on OVCAR-5 ovarian it was 97.4%; with OVCAR-4 ovarian it was 104%; with SK-OV-3 ovarian it was 113%; with IGROV1 ovarian, 113%. Further, the growth was 114% in the test with OVCAR-3 ovarian, 118% with HS 578T breast, 105% with NCI/ADR-RES ovarian and 98.1% in the test with T-47D breast.

For the compound `Cc1nc2ccccc2c(/C=C/c2ccc(F)cc2)c1C(N)=O`, the growth is 96.1% in the test with RPMI-8226 leukemia; 104% in the test on OVCAR-8 ovarian; 105% in the test on OVCAR-5 ovarian; 95.5% in the test with OVCAR-4 ovarian; 105% with SK-OV-3 ovarian; 97.4% with IGROV1 ovarian. The growth with OVCAR-3 ovarian was 107%; in the test on HS 578T breast it was 106%; in the test with NCI/ADR-RES ovarian, 111%; in the test on T-47D breast, 90.8%.

In the case of `CCc1ccc(CNCC(O)c2ccccc2)cc1` (stereo not given), the growth in the test with RPMI-8226 leukemia is 34.3%; in the test with OVCAR-8 ovarian, 72.2%; in the test with OVCAR-5 ovarian, 76.1%; with OVCAR-4 ovarian it was 55.3%; in the test with SK-OV-3 ovarian, 90.6%; in the test with IGROV1 ovarian, 41.1%. In addition, the growth was 71.4% with OVCAR-3 ovarian, 93.3% in the test with HS 578T breast, 65.7% with NCI/ADR-RES ovarian and 72% with T-47D breast.

With `CCCc1c(C)c2sc(=O)[nH]c2[nH]c1=O`, the growth is 112% in the test on RPMI-8226 leukemia; 104% in the test on OVCAR-8 ovarian; 103% in the test with OVCAR-5 ovarian; 100% with OVCAR-4 ovarian; 104% with SK-OV-3 ovarian; 112% with IGROV1 ovarian. Besides, the growth in the test on OVCAR-3 ovarian was 113%; with HS 578T breast, 103%; with NCI/ADR-RES ovarian it was 105%; with T-47D breast, 102%.

For the compound `CCOC(=O)c1c(C=O)nc2ccccc2c1/C=C/c1ccc(Cl)cc1`, the growth in the test with RPMI-8226 leukemia was 85.7%; with OVCAR-8 ovarian, 104%; with OVCAR-5 ovarian, 101%; with OVCAR-4 ovarian it was 85.6%; in the test with SK-OV-3 ovarian, 95.1%; in the test with IGROV1 ovarian it was 80.9%. The growth with OVCAR-3 ovarian was 98.6%; in the test with HS 578T breast, 90.6%; in the test on NCI/ADR-RES ovarian it was 103%; in the test on T-47D breast it was 86.2%.
